# From PubChem BioAssay AID1822 (The Scripps Research Institute Molecular Screening Center, 2009)
# Values joined by “and” are separate entries in the source; they are usually repeats but may differ in a detail not shown here. Equal values may be shown once. Among all 290,000 compounds or so, about 3,500 (1.2%) were called active.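 The calls were made as follows: active = inhibition above the campaign mean inhibition over all tested compounds plus 3 SD (cut at about 28% in these data); inactive = the rest.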 The entries come from a sample that favours actives as a whole.
# System: M18 aspartyl aminopeptidase (Plasmodium falciparum 3D7)
# Experiment: PfM18AAP inhibitors, malaria aminopeptidase, primary screen, biochemical, QFRET, recombinant enzyme (AID 1822);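 also: 0% = plate median of test compound wells and 100% = 2 mM ZnCl2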
# Settings: H-Glu-NHMec fluorogenic cleavage, at 7.35 µM, active compounds read high
row,SMILES,inhibition
1,Cc1cc(C)c(S(=O)(=O)Nc2c(C)n(C)n(-c3ccccc3)c2=O)cc1[N+](=O)[O-],1.79% (inactive)
2,Cc1cc(C)nc(NNC2=CC(=O)CC(C)(C)C2)n1,42.9% (active)
3,O=C(CSc1ncn[nH]1)Nc1nc(-c2cccc([N+](=O)[O-])c2)cs1,41.6% (active)
4,Cc1ccc(-c2noc(CN3CCN(Cc4ccccc4)CC3)n2)cc1,-2.79% (inactive)
5,CC(C)CCNC(=O)c1ccc2c(Cl)c3c(nc2c1)CCC3,-8.56% (inactive)
6,S=c1[nH]c(-c2cccs2)cn1-c1ccccc1,38.5% (active)
7,CCOC(=O)C1CCN(c2c(Nc3cc(C)cc(C)c3)c(=O)c2=O)CC1,-6.21% (inactive)
8,Cc1ccccc1N1CCN(CC(=O)NCc2ccc(Cl)cc2)CC1,4.87% (inactive)
9,O=C(CCC1CCCC1)N=C1SC2CS(=O)(=O)CC2N1Cc1ccccc1 (configuration not stated),9.31% (inactive)
10,COc1ccc(C(=O)CCC(=O)Nc2ccc(Cl)cc2)cc1,-1.71% (inactive)
11,O=c1c2ccccc2ncn1/N=C/c1ccccc1,1.08% (inactive)
12,O=C(COc1ccccc1Cl)Nc1ccc(C(=O)c2ccc(C(=O)O)cc2)cc1,-8.1% (inactive)
13,O=C1C=CC(=O)N1c1ccc(N2CCCCC2)cc1,35.3% (active)
14,Cc1ccc2c(c1)N(CC(=O)N1CCOCC1)C(=O)CO2,-1.57% (inactive)
15,CC(C)Cn1c(=O)c2ccccc2n2c(CCC(=O)NCc3ccccn3)nnc12,-6.62% (inactive)
16,Cc1cc(NC(=O)CCC(=O)N(CC(=O)NC2CCCC2)c2ccc(F)cc2)no1,1.92% (inactive)
17,CC(=O)c1ccc(NC(=O)CCc2nnc3ccc(NCc4ccco4)nn23)cc1,46.3% (active)
18,CCOc1ccc(-n2c(O)c(/C=N/c3ccnn3Cc3ccncc3)c3ccccc3c2=O)cc1,5.65% (inactive)
19,Oc1ccc(Br)cc1C=Nc1ccc2[nH]ncc2c1,4.29% (inactive)
20,Cn1c(SCC(=O)N/N=C/c2ccc(O)c(O)c2)nc2ccccc21,61.1% (active)
21,CCOc1ccccc1NC(=O)c1cccnc1,-12.7% (inactive)
22,COc1ccc2oc(=O)cc(-c3cc4ccccc4o3)c2c1,21.1% (inactive)
23,CC(=O)Oc1ccccc1C(=O)Nc1ncc([N+](=O)[O-])s1,35.7% (active)
24,COc1ccc(-c2onc3ccc(C(C)=O)cc23)cc1,13.4% (inactive)
25,Cc1cc(F)ccc1N1CCC(N2CCN(C)C(CCO)C2)CC1 (configuration not stated),-5.24% (inactive)

row,SMILES,inhibition
1,NC(=O)C1CCN(C(=O)/C(=C/c2ccco2)NC(=O)c2ccccc2)CC1,35.1% (active)
2,Cc1[nH]n(-c2ccccc2)c(=O)c1/C=N/NC(=O)c1ccoc1C,-3.48% (inactive)
3,Cc1ccc(/C=N/NC(=S)Nc2cccc(S(=O)(=O)N(C)C)c2)o1,9.59% (inactive)
4,COc1ccc(C(=O)NC2CC(C)(C)Cc3c2cnn3-c2ccccc2)c(OC)c1 (configuration not stated),0.86% (inactive)
5,CCCCN(CCCC)CCNC(=O)CN1C(=O)COc2ccc(S(=O)(=O)N3CCOCC3)cc21,7.53% (inactive)
6,S=C(Nc1cccnc1)Nc1ccccn1,11.1% (inactive)
7,Cc1cc(NS(=O)(=O)c2ccc(NC(=O)C(C)Oc3cccc(C)c3C)cc2)nc(C)n1 (configuration not stated),1.85% (inactive)
8,CN1CCN(CCCCOc2ccccc2-c2ccccc2)CC1,2.29% (inactive)
9,O=C(Nc1cccnc1)c1cc(Cl)ccc1Cl,-0.24% (inactive)
10,Cc1cccc(C(=O)Nc2ccc(C(=O)N/N=C/c3cccc(C)n3)cc2)c1,-3.2% (inactive)
11,COc1ccc(CNC(=O)c2c[nH]c3c(OC)cc(OC)cc3c2=O)cc1,2.86% (inactive)
12,Cc1nc2nc[nH]n2c(=O)c1C/C=C/c1ccccc1,41.7% (active)
13,COc1ccc(S(=O)(=O)Nc2ccc(S(=O)(=O)N3CCCCC3)cc2)cc1OC,4.79% (inactive)
14,CCOc1ccc(CNC(=O)CCC(=O)N2CCSc3ccccc32)cc1,6.53% (inactive)
15,Cc1nc(N=C(N)N)nc2c(C)cccc12,3.01% (inactive)
16,O=C1C2CCCN2C(=O)N1CCCCN1CCN(c2cccc(C(F)(F)F)c2)CC1 (configuration not stated),-6.19% (inactive)
17,O=C(Oc1ccccc1C(=S)N1CCCCC1)c1cc([N+](=O)[O-])cc([N+](=O)[O-])c1,13.9% (inactive)
18,CCOc1ccc(S(=O)(=O)NCc2ccc3c(c2)OCO3)cc1C,-10.2% (inactive)
19,Cc1nn(C(C)(C)C)c(OC(=O)CC(C)C)c1S(=O)(=O)c1ccccc1,3.62% (inactive)
20,CN(Cc1ccccc1)C(=O)CSc1nc2ccccc2[nH]1,7.79% (inactive)
21,COc1ccc(/C=N/N=C2/C(=O)Nc3ccccc32)cc1O,30.7% (active)
22,O=C1CCCCN1CCCC(=O)N1CCCC(Nc2ccc(F)cc2)C1 (configuration not stated),33.9% (active)
23,Cc1nn(CC(=O)NC2CCCCC2)c(=O)c2cccn12,-6.41% (inactive)
24,CCCn1c2ccccc2c2cnn(CC(=O)NCCCN3CCCCC3CC)c(=O)c21 (configuration not stated),2.69% (inactive)
25,COc1ccc(CCN(C)C(=O)C23CC4CC(CC(Cl)(C4)C2)C3)cc1OC,-8.52% (inactive)

row,SMILES,inhibition
1,C/C(=N\Nc1cccc(C(=O)O)c1)c1ccc2c(c1)Nc1ccccc1S2,28.6% (active)
2,Cc1cccc(-n2c(N)c(C(=O)N3CCN(C)CC3)sc2=S)c1,13.6% (inactive)
3,COc1ccc(C(=O)NC(C)Cn2nc(C)cc2C)cc1OC1CCN(C(C)=O)CC1 (configuration not stated),2.44% (inactive)
4,CC(C)CCN(C(=O)c1csnn1)C(C(=O)NC1CCCC1)c1ccccc1 (configuration not stated),5.8% (inactive)
5,CCN(CC)c1ccc(/C=N/Nc2nc(C)cc(C)n2)c(O)c1,50.9% (active)
6,CC(=O)c1c(-c2ccccc2)c2ccccc2[nH]c1=O,-2.54% (inactive)
7,COc1ccc(C(=O)NC2CC2)cc1OC1CCN(C/C=C/c2ccccc2)CC1,-7.74% (inactive)
8,Cc1cc(/C=N/Nc2ccc([N+](=O)[O-])cn2)c(C)n1-c1cccc(C(=O)O)c1,50.7% (active)
9,COc1ccc(NC(=O)COc2ccc(C(=O)c3ccc(F)cc3)cc2)cc1S(N)(=O)=O,-0.83% (inactive)
10,COc1ccc(C(=O)O/N=C(\N)c2ccccn2)cc1[N+](=O)[O-],-11.1% (inactive)
11,O=C(Cn1c[n+](CC(=O)c2ccc([N+](=O)[O-])cc2)cn1)c1ccc([N+](=O)[O-])cc1,50.9% (active) and 63.7% (active)
12,CC(C)C(=O)Nc1nnc(SCC(=O)N2C(C)CCCC2C)s1 (configuration not stated),-5.69% (inactive)
13,Cc1nc2nc(COc3ccccc3)[nH]n2c(=O)c1Cc1ccccc1,5.29% (inactive)
14,Cc1ccc(Sc2cc(N3CCOCC3)nc(-c3ccccc3)n2)cc1,28.3% (active)
15,Cc1occc1C(=O)N/N=C/c1ccc(-c2cccc([N+](=O)[O-])c2)o1,9.99% (inactive)
16,CCOc1ccc(N/C=C/C(=O)c2ccccc2)cc1,0.48% (inactive)
17,O=C(NNS(=O)(=O)c1ccc(F)cc1)C1CCCCC1,-0.96% (inactive)
18,COc1ccc2c(c1)C(C)=CC(C)(C)N2C(=O)CNCc1ccc2c(c1)OCO2,12.3% (inactive)
19,Cc1onc(-c2ccccc2)c1C(=O)NNC(=S)NC(=O)c1ccc(F)cc1,38.2% (active)
20,Cc1ccc(C(=O)c2c(NC(=O)c3ccncc3)sc3c2CCCC3)cc1,-11.4% (inactive)
21,COc1ccc(CCOC(=O)CNC(=O)c2ccc(Cl)cc2Cl)cc1,2.28% (inactive)
22,Cc1ccc(C)c(NC(=O)CCC(=O)N/N=C2/CC(=O)CC(C)(C)C2)c1,-1.68% (inactive)
23,COc1ccccc1NC(=O)c1ccc2nc(N3C(=O)CCC3=O)sc2c1,-4.36% (inactive)
24,O=C(NC1CC1)c1ccc2c(c1)NC(=O)c1ccccc1S2,-6.63% (inactive)
25,O=c1nc(N/N=C/c2ccco2)cn[nH]1,52.8% (active)

row,SMILES,inhibition
1,O=C(CN1C(=O)COc2ccc(Cl)cc21)Nc1ccc(N2CCOCC2)cc1,-12.7% (inactive)
2,CN(C)CCCN(C(=O)COc1ccccc1)c1nc2c(Cl)cccc2s1,-2.07% (inactive)
3,COc1ccccc1OCC(=O)Nc1c2c(nn1-c1ccc(F)cc1)CS(=O)(=O)C2,-3.07% (inactive)
4,Clc1ccc(Cc2nn3c(-c4ccncc4)nnc3s2)cc1,8.22% (inactive)
5,Cc1ccc(-n2[nH]c(C)c(/C=N/NC(=O)c3cccc([N+](=O)[O-])c3)c2=O)cc1C,1.83% (inactive)
6,Cc1ccc(CCC(=O)Nc2ncc(Cc3cc(Cl)ccc3Cl)s2)o1,-7.4% (inactive)
7,O=[N+]([O-])c1ccc(N=Cc2c(O)ccc3ccccc23)cc1,-0.85% (inactive)
8,CN(CCC1CCOCC1)C(=O)CC1C(=O)NCCN1Cc1cccc(F)c1 (configuration not stated),6.55% (inactive)
9,Cc1ccc(NNC(=O)c2c(F)cccc2Cl)cc1Cl,5.54% (inactive)
10,O=C(CSc1nc2cccnc2n1Cc1ccccc1)N1CCc2ccccc21,-2.92% (inactive)
11,Cc1cc(OC(=O)c2ccccc2Cl)ccc1N1C(=O)CCC1=O,3.74% (inactive)
12,CC(=O)c1ccc(NC(=O)CCNS(=O)(=O)c2cc(Br)cnc2N)cc1,-3.06% (inactive)
13,Fc1ccccc1COc1cccc2cccnc12,-17.2% (inactive)
14,CCOc1ccc(S(=O)(=O)N2CCN=C2Cc2ccccc2)cc1C,-0.06% (inactive)
15,CC(=O)N1CCOc2ccc(S(=O)(=O)N3CCN(c4cccc(C(F)(F)F)c4)CC3)cc21,-2.98% (inactive)
16,Cc1cc(=O)n2nc(N3CCCC(C(=O)NCc4cccc(Cl)c4)C3)sc2n1 (configuration not stated),0.59% (inactive)
17,CC(C)(C)C(=O)OCc1nc(-c2ccc(O)c(O)c2)cs1,58.2% (active)
18,COc1cc(/C=C2/C(=O)NN(c3ccc(F)cc3)C2=O)cc([N+](=O)[O-])c1O,9.62% (inactive)
19,Cc1c(C)c2ccc(OCC(=O)N3CCC(C(=O)O)CC3)c(C)c2oc1=O,3.02% (inactive)
20,O=C(CSc1ncn[nH]1)N/N=C/c1ccc(F)cc1,21.1% (inactive)
21,O=C(O)c1cccc2c1C(=O)N(C1CCCC1)C2,-3.09% (inactive)
22,NS(=O)(=O)c1ccc(CCNC(=O)c2nc(CS(=O)(=O)c3ccc(Cl)cc3)no2)cc1,-4.83% (inactive)
